# Hit rate of the full screen: of about 290,000 compounds, about 1,000 (0.34%) were called active. The sample holds actives, similar compounds and a random draw of the others, so the mix is not that of the screen. No stated cut-off is given here; in the data, active means inhibition above about 50% (passing the limit was not always enough); inconclusive means no clear call, values can overlap the other calls.
# Target: SUMO-conjugating enzyme UBC9 (Homo sapiens) (UniProt P63279)
# Assay: blockers of SAE1/SAE2–UBC9 SUMO transfer – biochemical, HTRF, uHTS, primary screen (AID 2006)
# Conditions: HTRF SUMOylation assay, SAE1/SAE2 + UBC9, in vitro, at 35 µM, stronger effect = higher value
# Chain of SUMO-conjugating enzyme UBC9 (Homo sapiens) (P63279 whole entry, looked up): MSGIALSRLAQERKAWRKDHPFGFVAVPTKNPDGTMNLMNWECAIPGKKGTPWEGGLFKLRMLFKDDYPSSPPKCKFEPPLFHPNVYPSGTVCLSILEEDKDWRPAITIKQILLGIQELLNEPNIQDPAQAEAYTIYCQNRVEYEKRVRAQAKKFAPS
SMILES,inhibition,inhibition (average of repeat tests) [%]
CN(C)[C@@H]1C(=O)C(C(N)=O)=C(O)[C@@]2(O)C(=O)C3=C(O)c4c(O)ccc(Cl)c4[C@@H](O)[C@H]3C[C@@H]12,62.8% (active),
CCOc1ccc(C2/C(=C(/O)c3ccc4c(c3)CC(C)O4)C(=O)C(=O)N2CCCn2ccnc2)cc1 (centres undefined),-13.9% (inactive),
CCn1cc(CN2CCN(CC(C)(C)C)C(CCO)C2)c2ccccc21 (centres undefined),5.7% (inactive),
FC(F)(F)Oc1ccc(-c2cn3cccnc3n2)cc1,24.2% (inactive),
COCC(C)OC(=O)c1c(N)n(CCCN2CCOCC2)c2nc3ccccc3nc12 (centres undefined),48.2% (inactive),
COC(=O)C1=C(C)NC(=O)CC1c1ccccc1OC (centres undefined),10.4% (inactive),
O=C(CCCN1C(=O)/C(=C/c2ccco2)SC1=S)Nc1ccccc1,23.1% (inactive),
Cc1ccc(S(=O)(=O)c2c(N)n(C)c3nc4ccccc4nc23)cc1,18.6% (inactive),
COCCN(CCOC)S(=O)(=O)c1ccc(C(=O)Nc2nc3c(s2)CCc2ccccc2-3)cc1,67% (active),53
CCOC(=O)c1c(-c2ccccc2)oc2cc(Br)c(O)c(C=O)c12,-19% (inactive),
CC1CCN(S(=O)(=O)c2ccc3c(c2)n(C)c(=O)n3C)CC1,6.7% (inactive),
O=C(N/C(=C/c1ccc(Cl)cc1)C(=O)N1CCCCC1)c1ccco1,22% (inactive),
CC(C)c1ccc2c(c1)c(SC(C)(C)C)c(CC(C)(C)C(=O)O)n2Cc1ccc(Cl)cc1,52.2% (active),
Cc1ccc(C)c(SCc2nc3sc(C(=O)O)c(C)c3c(=O)[nH]2)c1,9.1% (inactive),
COc1ccccc1NC(=O)C1CCCN1S(=O)(=O)c1ccc(Cl)cc1 (centres undefined),-4.9% (inactive),
O=C(O)c1ccc(Cn2c(=S)[nH]c3cc(Cl)ccc3c2=O)cc1,1.5% (inactive),
Cc1c(C)c2c(OCC(=O)N[C@@H](C(=O)O)c3ccccc3)cc3c(c2oc1=O)CCC(C)(C)O3,44% (inactive),
O=C(CN1CCC(NC(=O)C2CC2)CC1)Nc1ccccc1[N+](=O)[O-],2.3% (inactive),
COc1ccc(-n2nc(C(=O)NCC(=O)N3CCC(C(N)=O)CC3)c3ccccc3c2=O)cc1OC,-4.6% (inactive),
COc1ccc(S(=O)(=O)Nc2ccc(O)c(Sc3nc4ccccc4s3)c2)cc1,-0.5% (inactive),

SMILES,inhibition,inhibition (average of repeat tests) [%]
CCCCNC(=O)N(O)C1N(/N=C/c2ccc(N(C)C)cc2)C(=S)SC1(C)C (centres undefined),6.7% (inactive),
COc1cc(/C(=C/c2ccccc2)c2ccccc2)c2c(c1)oc1ccccc12,12.7% (inactive),
CC1=C(C(=O)OC2CCCCC2)C(c2cccnc2)n2ncnc2N1 (centres undefined),-7.1% (inactive),
COc1cc(C2C(C(=O)Nc3ccc(F)cc3)=C(C)Nc3nc(CCCO)nn32)cc(OC)c1OC (centres undefined),11.3% (inactive),
COc1cccc(C(=O)c2cc3ccc(O)cc3oc2=O)c1,16.5% (inactive),
CCOc1ccc(OCc2ccc(C(=O)N(C)c3ccccc3)o2)cc1,5% (inactive),
Cc1ccc(N2NC(=O)/C(=C/C=C/c3ccco3)C2=O)cc1C,-18.1% (inactive),
CCOCc1nnc(NC(=O)CCC2CCCCC2)s1,10.6% (inactive),
Cc1ccc(/C=C/C(=O)Nc2cc(S(=O)(=O)N3CCCCCC3)ccc2OCC(F)(F)F)o1,25.6% (inactive),
CC(C)(C)c1ccc(C(=O)NCCn2c(N)c(C#N)c3nc4ccccc4nc32)cc1,27.7% (inactive),
Cc1ccc(NS(=O)(=O)c2ccc(-c3coc(C)n3)cc2)c(C)c1,-8.6% (inactive),
CCOc1ccc(NC(=O)CN2CCN(CC(=O)Nc3ccc(OC)cc3)CC2)cc1,-4.3% (inactive),
Oc1c(Cl)cc(Cl)c(Cl)c1Cc1c(O)c(Cl)cc(Cl)c1Cl,71.9% (active),
O=C(N/N=C/c1cccc(OCc2ccccc2)c1)c1ccc(Br)o1,4.8% (inactive),
CCC(=O)Nc1c(S(=O)(=O)c2ccccc2)c2nc3ccccc3nc2n1Cc1ccccc1,98.2% (active),
CCOC(=O)c1c(C)[nH]c(C(=O)NCc2ccccc2OC)c1C,21.6% (inactive),
COc1cc(NC(=O)c2cncc(-c3ccc(C#N)cc3)c2)cc(C(=O)Nc2cccc(C(F)(F)F)c2)c1,71.3% (active),53.1
Cc1cccc(C)c1N1C(=O)CN(Cc2ccccc2)C1=S,3.1% (inactive),
CC(=O)N1c2ccc(S(=O)(=O)N3CCCC(C(=O)Nc4cccc(F)c4)C3)cc2CC1C (centres undefined),12.3% (inactive),
NS(=O)(=O)c1ccc(CNC(=O)c2cccc(Oc3ccccc3)c2)cc1,-2.7% (inactive),

SMILES,inhibition,inhibition (average of repeat tests) [%]
COc1c(O)ccc2c1CN1CCc3cc4c(cc3C1C2)OCO4 (centres undefined),12.8% (inactive),
CCC(CC)C(=O)Nc1ccc(S(=O)(=O)Nc2nccs2)cc1,14.7% (inactive),
O=c1c(-c2ccccc2)coc2cc(O)ccc12,20.1% (inactive),
O=C(O)CCCn1cc(NC(=O)COc2cccc(Cl)c2)cn1,11.5% (inactive),
COc1ccc(CN2C3CCCC2CC(NC(=O)c2cccc(F)c2)C3)cc1 (centres undefined),8.9% (inactive),
CCc1nccn1CCC(=O)N1CCCC(N2CCN(c3ccccc3F)CC2)C1 (centres undefined),4.2% (inactive),
O=C(O)C1CCCCC1C(=O)N1CCN(S(=O)(=O)c2ccc(F)cc2)CC1 (centres undefined),9.5% (inactive),
Oc1ccc(CNc2ccccc2O)cc1,2.9% (inactive),
O=C(Nc1ccc2nccnc2c1)c1ccco1,28.4% (inactive),
Cc1ccc(-c2nn(-c3ccccc3)cc2/C=C2\SC(=S)N(CCCCCC(=O)O)C2=O)o1,55.1% (active),59.6
COc1ccc(CN2CC(C(=O)NCCc3ccc(Cl)cc3)CC2=O)cc1 (centres undefined),10.3% (inactive),
Cc1c(C)c(C)c(S(=O)(=O)N2CCC3(CC2)OCCO3)c(C)c1C,0.4% (inactive),
COc1ccc(CN2CCOC2=O)cc1OC,-0.8% (inactive),
O=C(CCc1ccccc1)Nc1ccnn1C1CCN(Cc2ccc(OCCO)cc2)CC1,6.4% (inactive),
COc1ccc2c(C)c(CCC(=O)NC3CC3)c(=O)oc2c1C,15.9% (inactive),
Cc1ccc(/C=C/C(=O)Nc2ccc([N+](=O)[O-])c(NC(=O)/C=C/c3ccc(C)o3)c2)o1,74.6% (active),
CCOC(=O)c1c(C)[nH]c2c1-c1ccccc1C(=O)C2=O,86.9% (active),
Cc1cccc(N(CC(=O)N=Nc2c(O)[nH]c3ccccc23)S(C)(=O)=O)c1C,-5.8% (inactive),
CC(=O)Nc1cc2ccc(OC(C)=O)cc2oc1=O,43.7% (inactive),
O=c1oc2cc(O)ccc2cc1-c1ccc(F)cc1,50.3% (active),56

# — PubChem BioAssay AID2006 (Sanford-Burnham Center for Chemical Genomics, 2009)
